Consider three molecules from PubChem BioAssay (NCI).

Molecules are shown by their SMILES. About 83,000 compounds went through this panel and 20% of them were active in at least one assay; those are over-represented in the sample as a whole.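 Cell lines were cultured in 96-well plates, exposed to a single compound concentration, and assessed for percent growth 48 hours later.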 Values without a mark were called inactive. Active and inactive are the calls of the source. Rule for the calls: active = growth percent below 10; inactive = the rest.

Test systems include EKVX NSCLC; SN12C renal; UO-31 renal; TK-10 renal; CAKI-1 renal; A498 renal; CCRF-CEM leukemia; MOLT-4 leukemia; SR leukemia; OVCAR-8 ovarian; OVCAR-5 ovarian; OVCAR-4 ovarian; SK-OV-3 ovarian; IGROV1 ovarian; OVCAR-3 ovarian; NCI/ADR-RES ovarian; RPMI-8226 leukemia; ACHN renal.
Holding throughout (assay): NCI-60 one-dose screen, 48 h (100 = growth as untreated, 0 = no growth, -100 = all killed)
What all share (details): 10 µM unless noted

In the case of `COc1ccc2c(c1)cn1c3ccc(O)cc3nc(N)c21`, the growth was 41% in the experiment on EKVX NSCLC; 34.6% in the experiment on SN12C renal; 15.6% in the experiment with UO-31 renal; 25.2% in the experiment on TK-10 renal; 26.9% in the experiment with CAKI-1 renal; 38.6% in the experiment on A498 renal. The growth with CCRF-CEM leukemia was 23%; with MOLT-4 leukemia it was 18.5%; in the experiment with SR leukemia it was 3.65% (active); with OVCAR-8 ovarian, 28.1%; in the experiment on OVCAR-5 ovarian, 38.3%; with OVCAR-4 ovarian, 37.7%. The growth in the experiment with SK-OV-3 ovarian is 5.03% (active); in the experiment on IGROV1 ovarian, 17.4%; in the experiment on OVCAR-3 ovarian, 43%; with NCI/ADR-RES ovarian, -0.794% (active).
In the case of `Cc1cn(-c2cc(NC(=O)c3ccc(C)c(Nc4nccc(-c5cccnc5)n4)c3)cc(C(F)(F)F)c2)cn1`, the growth in the experiment with EKVX NSCLC is 69.6%; in the experiment on SN12C renal, 66.9%; with UO-31 renal, -3.45% (active); in the experiment with TK-10 renal, 75.1%; in the experiment on CAKI-1 renal it was 50.6%; in the experiment with A498 renal, 82.2%. In addition, the growth in the experiment on CCRF-CEM leukemia was 36.2%; with MOLT-4 leukemia, 42.9%; in the experiment on SR leukemia it was 8.24% (active); in the experiment on RPMI-8226 leukemia it was 37.9%; in the experiment with OVCAR-8 ovarian, 42.6%; in the experiment with OVCAR-5 ovarian it was 57%. The growth is 51.8% in the experiment on OVCAR-4 ovarian; 119% in the experiment with SK-OV-3 ovarian; -44.4% (active) in the experiment on IGROV1 ovarian; 92.6% in the experiment with OVCAR-3 ovarian; 31.6% in the experiment with NCI/ADR-RES ovarian.
For `FC(F)c1nc2ccccc2n1-c1nc(N2CCOCC2)nc(N2CCOCC2)n1`, the growth in the experiment with EKVX NSCLC was 2.75% (active); in the experiment with SN12C renal, 8.54% (active); in the experiment with UO-31 renal it was -26.2% (active); with ACHN renal it was -8.61% (active); in the experiment with CAKI-1 renal, -11% (active); in the experiment with A498 renal, -82.4% (active). Further, the growth is 8.99% (active) in the experiment on CCRF-CEM leukemia; 1.48% (active) in the experiment on MOLT-4 leukemia; 1.58% (active) with SR leukemia; 8.02% (active) with RPMI-8226 leukemia; -8.56% (active) in the experiment on OVCAR-8 ovarian; 1.3% (active) in the experiment on OVCAR-5 ovarian. Further, the growth was -17.1% (active) in the experiment on OVCAR-4 ovarian, -46% (active) with SK-OV-3 ovarian, -37% (active) in the experiment with IGROV1 ovarian and -0.63% (active) in the experiment on OVCAR-3 ovarian.
